PubChem BioAssay (EPA / NIEHS)
Results filed as inconclusive are left out. Calls of active or inactive are those of the source. The calls were made as follows, unless noted: active = hit-call score of the fitted dose curve at least 0.9, where 1 is the maximum; inconclusive = response in the unintended direction; inactive = score below 0.9.

Key:
[1] = ATG_NF_kB_CIS: Attagene CIS-FACTORIAL HepG2 Assay for human Nuclear Factor Kappa B (NF-kB) (AID 2282991; active = hit-call score of the fitted dose curve at least 0.9, where 1 is the maximum; inactive = score below 0.9); conditions: HepG2 Attagene cis-factorial NF-kB reporter mRNA; actives raise or lower the signal
How it was run: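 DMSO served as negative control and baseline for bidirectional curve fitting. Transiently transfected HepG2 cells were dosed for 24 h, then reporter transcripts were measured by RT-PCR with capillary electrophoresis detection.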

[2] = ATG_NRF2_ARE_CIS: Attagene CIS-FACTORIAL HepG2 Assay for human Nuclear Factor Erythroid 2 Related Factor 2 (NFR2) response to Antioxidant Response Elements (ARE) (AID 2282992; active = hit-call score of the fitted dose curve at least 0.9, where 1 is the maximum; inactive = score below 0.9;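 as to AC50: reporter mRNA level measured by RT-PCR and capillary electrophoresis fluorescence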); conditions: HepG2 Attagene ARE/NRF2 reporter, transcription factor activity; actives raise or lower the signal
How it was run: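 Readout: reporter mRNA quantified by RT-PCR plus FAM-labelled primer extension, HpaI digestion and capillary electrophoresis, 24 h after dosing transfected HepG2 cells. Gain or loss of signal is fitted bidirectionally against DMSO baseline.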

[3] = ATG_Oct_MLP_CIS: Attagene CIS-FACTORIAL HepG2 Assay for human Octamer-Binding Transcription Factor (Oct) (AID 2282993; active = hit-call score of the fitted dose curve at least 0.9, where 1 is the maximum; inactive = score below 0.9); conditions: HepG2 Attagene cis-factorial Oct reporter, mRNA; actives raise or lower the signal
How it was run: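 Transient MRTU transfection of HepG2 → 24 h compound treatment → RNA isolation, reverse transcription, PCR → 6-FAM primer extension, HpaI digest → capillary electrophoresis. Activity fitted both directions against DMSO.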

[4] = target: Cellular tumor antigen p53 (Homo sapiens) (UniProt P04637); assay: ATG_p53_CIS: Attagene CIS-FACTORIAL HepG2 Assay for human p53 Transcription Factor (AID 2282994; active = hit-call score of the fitted dose curve at least 0.9, where 1 is the maximum; inactive = score below 0.9); conditions: HepG2 p53 cis-element reporter, Attagene mRNA; actives raise or lower the signal
Cellular tumor antigen p53 (Homo sapiens), sequence (P04637 whole entry, looked up): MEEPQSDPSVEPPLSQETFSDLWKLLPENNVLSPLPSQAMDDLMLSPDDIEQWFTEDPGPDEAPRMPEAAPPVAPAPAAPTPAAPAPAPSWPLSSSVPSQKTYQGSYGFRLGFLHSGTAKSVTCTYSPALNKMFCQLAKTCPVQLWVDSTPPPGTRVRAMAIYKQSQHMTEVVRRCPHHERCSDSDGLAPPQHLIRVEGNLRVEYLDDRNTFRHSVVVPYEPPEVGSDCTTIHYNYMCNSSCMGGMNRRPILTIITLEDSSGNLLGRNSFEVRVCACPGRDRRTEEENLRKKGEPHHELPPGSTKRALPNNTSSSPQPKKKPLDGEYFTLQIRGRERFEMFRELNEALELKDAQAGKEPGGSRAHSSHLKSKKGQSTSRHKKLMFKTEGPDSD
How it was run: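 Read-out: reporter mRNA by RT-PCR plus capillary electrophoresis with fluorescence detection. Human HepG2 liver cells carried transfected multi-reporter cis-element constructs, dosed 24 h. Gain or loss of signal fitted bidirectionally against DMSO control.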

[5] = target: human Peroxisome Proliferator-activated Receptor alpha (PPARa), PPARA (gene 5465) (UniProt Q07869); assay: ATG_PPARa_TRANS: Attagene TRANS-FACTORIAL HepG2 Assay for human Peroxisome Proliferator-activated Receptor alpha (PPARa) (AID 2283001)
human Peroxisome Proliferator-activated Receptor alpha (PPARa), PPARA (gene 5465), sequence (Q07869 whole entry, looked up): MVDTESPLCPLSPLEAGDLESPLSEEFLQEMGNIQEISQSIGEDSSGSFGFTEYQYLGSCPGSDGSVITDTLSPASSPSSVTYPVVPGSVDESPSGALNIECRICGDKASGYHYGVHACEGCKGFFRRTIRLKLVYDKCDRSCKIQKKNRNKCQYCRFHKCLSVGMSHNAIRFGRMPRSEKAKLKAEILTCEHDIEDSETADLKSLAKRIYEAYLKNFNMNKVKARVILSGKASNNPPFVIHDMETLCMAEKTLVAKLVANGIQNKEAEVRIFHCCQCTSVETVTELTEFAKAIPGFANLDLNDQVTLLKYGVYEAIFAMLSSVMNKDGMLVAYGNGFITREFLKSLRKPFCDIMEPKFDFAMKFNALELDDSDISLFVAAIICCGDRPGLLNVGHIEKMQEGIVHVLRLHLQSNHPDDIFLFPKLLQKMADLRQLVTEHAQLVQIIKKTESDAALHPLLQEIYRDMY
How it was run: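 Cells (HepG2) are transfected with multiple reporter transcription units, exposed to chemical for 24 h, then total RNA is reverse-transcribed and amplified. Labelled products are quantified by capillary electrophoresis; induction is referenced to DMSO.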

[6] = target: Retinoic acid receptor alpha (Homo sapiens) (UniProt P10276); assay: ATG_RARa_TRANS: Attagene TRANS-FACTORIAL HepG2 Assay for human Retinoic Acid Receptor alpha (RARa) (AID 2283005)
Retinoic acid receptor alpha (Homo sapiens), sequence (P10276 whole entry, looked up, the tested form may be a part): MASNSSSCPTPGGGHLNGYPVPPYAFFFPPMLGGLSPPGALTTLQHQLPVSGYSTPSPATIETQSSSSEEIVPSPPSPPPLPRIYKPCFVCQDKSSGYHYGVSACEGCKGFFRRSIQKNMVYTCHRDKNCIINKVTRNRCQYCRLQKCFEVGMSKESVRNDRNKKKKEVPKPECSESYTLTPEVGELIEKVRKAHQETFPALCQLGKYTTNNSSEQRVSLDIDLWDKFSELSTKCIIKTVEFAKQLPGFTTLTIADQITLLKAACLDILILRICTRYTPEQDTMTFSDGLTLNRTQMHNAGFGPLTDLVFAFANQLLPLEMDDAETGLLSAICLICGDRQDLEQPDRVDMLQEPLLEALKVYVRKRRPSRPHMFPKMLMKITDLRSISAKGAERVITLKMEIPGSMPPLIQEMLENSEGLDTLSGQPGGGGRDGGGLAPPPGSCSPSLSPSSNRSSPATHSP
How it was run: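 HepG2 cells transiently transfected with multiple reporter units expressing chimeric RARα-GAL4 fusion, with GAL4-UAS-driven reporters. After 24 h compound exposure, reporter mRNA induction quantified by RT-PCR and capillary electrophoresis with fluorescent labeling; gain-of-signal fitted relative to DMSO control.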

[7] = target: Peroxisome proliferator-activated receptor gamma (Homo sapiens) (UniProt P37231); assay: ATG_PPARg_TRANS: Attagene TRANS-FACTORIAL HepG2 Assay for human Peroxisome Proliferator-activated Receptor-gamma (PPARg) (AID 2283007)
Peroxisome proliferator-activated receptor gamma (Homo sapiens), sequence (P37231 whole entry, looked up, the tested form may be a part): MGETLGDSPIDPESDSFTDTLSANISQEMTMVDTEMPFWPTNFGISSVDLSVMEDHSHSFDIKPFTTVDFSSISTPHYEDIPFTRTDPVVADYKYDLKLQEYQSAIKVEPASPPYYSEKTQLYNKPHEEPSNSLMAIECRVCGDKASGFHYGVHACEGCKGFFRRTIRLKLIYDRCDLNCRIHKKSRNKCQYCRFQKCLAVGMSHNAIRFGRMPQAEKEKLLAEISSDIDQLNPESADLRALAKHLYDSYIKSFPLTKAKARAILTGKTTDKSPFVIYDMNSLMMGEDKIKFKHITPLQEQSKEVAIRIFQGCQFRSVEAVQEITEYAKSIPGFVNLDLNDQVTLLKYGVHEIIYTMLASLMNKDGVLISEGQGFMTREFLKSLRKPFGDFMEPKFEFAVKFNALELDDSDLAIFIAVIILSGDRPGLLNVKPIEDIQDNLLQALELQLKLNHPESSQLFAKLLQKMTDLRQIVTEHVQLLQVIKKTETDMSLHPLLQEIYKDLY
How it was run: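 Chimeric NR-Gal4 transactivation is measured in transiently transfected HepG2 cells by reporter mRNA induction at 24 h. Detection uses RT-PCR with fluorescent labelling and capillary electrophoresis; DMSO defines baseline.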

[8] = target: Nuclear receptor subfamily 1 group I member 2 (Homo sapiens) (UniProt O75469); assay: ATG_PXR_TRANS: Attagene TRANS-FACTORIAL HepG2 Assay for human Pregnane X Receptor (PXR) (AID 2283008)
Nuclear receptor subfamily 1 group I member 2 (Homo sapiens), sequence (O75469 whole entry, looked up, the tested form may be a part): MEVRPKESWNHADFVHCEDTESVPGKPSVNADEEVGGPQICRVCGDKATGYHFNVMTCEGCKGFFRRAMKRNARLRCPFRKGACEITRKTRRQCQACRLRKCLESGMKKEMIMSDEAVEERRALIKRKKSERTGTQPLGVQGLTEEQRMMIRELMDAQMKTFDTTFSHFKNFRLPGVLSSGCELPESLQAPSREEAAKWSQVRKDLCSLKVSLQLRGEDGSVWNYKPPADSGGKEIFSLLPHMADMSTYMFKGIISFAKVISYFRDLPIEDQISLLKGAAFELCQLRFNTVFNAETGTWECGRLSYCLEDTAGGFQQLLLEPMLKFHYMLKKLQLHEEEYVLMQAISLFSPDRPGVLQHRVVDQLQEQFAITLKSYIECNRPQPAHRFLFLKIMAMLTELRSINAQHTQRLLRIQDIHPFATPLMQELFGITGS
How it was run: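 Trans-factorial format: exogenous NR-Gal4 fusion activity, not endogenous factor, in transfected human HepG2 liver cells. After 24 h dosing, RNA isolated, reverse-transcribed, amplified and resolved by capillary electrophoresis; induction scored versus DMSO.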

[9] = target: human Retinoic Acid Receptor gamma (RARg), RARG (gene 5916) (UniProt P13631); assay: ATG_RARg_TRANS: Attagene TRANS-FACTORIAL HepG2 Assay for human Retinoic Acid Receptor gamma (RARg) (AID 2283009)
human Retinoic Acid Receptor gamma (RARg), RARG (gene 5916), sequence (P13631 whole entry, looked up, the tested form may be a part): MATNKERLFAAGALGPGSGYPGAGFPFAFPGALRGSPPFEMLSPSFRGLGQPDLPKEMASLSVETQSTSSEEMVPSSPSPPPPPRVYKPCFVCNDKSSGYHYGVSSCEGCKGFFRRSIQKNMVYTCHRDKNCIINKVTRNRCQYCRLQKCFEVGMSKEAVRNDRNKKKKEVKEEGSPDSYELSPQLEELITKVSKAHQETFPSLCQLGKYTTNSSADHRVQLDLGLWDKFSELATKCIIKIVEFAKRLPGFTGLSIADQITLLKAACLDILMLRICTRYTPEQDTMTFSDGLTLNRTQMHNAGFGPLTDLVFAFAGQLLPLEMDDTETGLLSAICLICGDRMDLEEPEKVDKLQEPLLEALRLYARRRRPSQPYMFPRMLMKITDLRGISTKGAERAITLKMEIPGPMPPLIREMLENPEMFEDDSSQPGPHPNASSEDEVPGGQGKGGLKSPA
How it was run: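 TRANS format measured activity of exogenous NR-GAL4 fusion (RARg) in transfected HepG2 liver cells after 24 h dosing. Induced reporter RNA was detected by RT-PCR/capillary electrophoresis fluorescence, analysed in the positive direction against DMSO.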

[10] = target: human RAR-related Orphan Receptor beta (RORb), RORB (gene 6096) (UniProt Q92753); assay: ATG_RORb_TRANS: Attagene TRANS-FACTORIAL HepG2 Assay for human RAR-related Orphan Receptor beta (RORb) (AID 2283010)
human RAR-related Orphan Receptor beta (RORb), RORB (gene 6096), sequence (Q92753 whole entry, looked up, the tested form may be a part): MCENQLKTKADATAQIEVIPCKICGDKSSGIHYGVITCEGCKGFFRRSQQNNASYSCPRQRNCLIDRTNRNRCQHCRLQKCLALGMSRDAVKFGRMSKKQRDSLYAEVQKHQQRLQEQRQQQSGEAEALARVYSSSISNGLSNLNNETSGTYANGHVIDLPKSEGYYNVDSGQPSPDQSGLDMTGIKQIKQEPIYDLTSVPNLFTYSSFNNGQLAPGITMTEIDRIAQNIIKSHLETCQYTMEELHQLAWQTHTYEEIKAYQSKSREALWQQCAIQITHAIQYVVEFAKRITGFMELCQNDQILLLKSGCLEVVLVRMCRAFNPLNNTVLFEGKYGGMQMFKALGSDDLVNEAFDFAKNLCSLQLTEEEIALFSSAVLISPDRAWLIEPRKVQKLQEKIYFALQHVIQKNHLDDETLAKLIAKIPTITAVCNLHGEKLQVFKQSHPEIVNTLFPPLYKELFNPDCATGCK
How it was run: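 Transfect HepG2 with multiple GAL4-UAS reporter transcription units; dose chemicals for 24 h; isolate RNA, reverse-transcribe and PCR-amplify reporter sequences; label, digest and resolve fragments by capillary electrophoresis; fit increases relative to DMSO.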

[11] = target: human RAR-related Orphan Receptor gamma (RORg), RORC (gene 6097) (UniProt P51449); assay: ATG_RORg_TRANS: Attagene TRANS-FACTORIAL HepG2 Assay for human RAR-related Orphan Receptor gamma (RORg) (AID 2283011)
human RAR-related Orphan Receptor gamma (RORg), RORC (gene 6097), sequence (P51449 whole entry, looked up, the tested form may be a part): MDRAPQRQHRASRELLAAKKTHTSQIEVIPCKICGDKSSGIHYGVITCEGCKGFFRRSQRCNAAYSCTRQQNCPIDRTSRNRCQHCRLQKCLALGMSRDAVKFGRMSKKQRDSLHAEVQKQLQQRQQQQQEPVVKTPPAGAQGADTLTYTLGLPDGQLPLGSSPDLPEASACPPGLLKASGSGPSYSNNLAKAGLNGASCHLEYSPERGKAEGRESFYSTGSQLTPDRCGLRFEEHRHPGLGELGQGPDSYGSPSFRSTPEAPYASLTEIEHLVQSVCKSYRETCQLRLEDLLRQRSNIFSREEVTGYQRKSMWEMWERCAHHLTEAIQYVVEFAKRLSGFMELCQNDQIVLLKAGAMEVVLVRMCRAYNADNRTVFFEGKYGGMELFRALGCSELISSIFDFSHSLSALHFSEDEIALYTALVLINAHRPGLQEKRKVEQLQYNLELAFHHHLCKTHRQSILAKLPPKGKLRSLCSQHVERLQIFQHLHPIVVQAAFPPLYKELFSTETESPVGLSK
How it was run: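 Reporter transcripts from a transfected RORg-GAL4 chimera in HepG2 cells were quantified 24 h after dosing by RT-PCR, 6-FAM labelling, HpaI digestion and capillary electrophoresis; increases over DMSO baseline were fitted.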

[12] = target: human Peroxisome Proliferator-activated Receptor delta (PPARd), PPARD (gene 5467) (UniProt Q03181); assay: ATG_PPARd_TRANS: Attagene TRANS-FACTORIAL HepG2 Assay for human Peroxisome Proliferator-activated Receptor delta (PPARd) (AID 2283002)
human Peroxisome Proliferator-activated Receptor delta (PPARd), PPARD (gene 5467), sequence (Q03181 whole entry, looked up, the tested form may be a part): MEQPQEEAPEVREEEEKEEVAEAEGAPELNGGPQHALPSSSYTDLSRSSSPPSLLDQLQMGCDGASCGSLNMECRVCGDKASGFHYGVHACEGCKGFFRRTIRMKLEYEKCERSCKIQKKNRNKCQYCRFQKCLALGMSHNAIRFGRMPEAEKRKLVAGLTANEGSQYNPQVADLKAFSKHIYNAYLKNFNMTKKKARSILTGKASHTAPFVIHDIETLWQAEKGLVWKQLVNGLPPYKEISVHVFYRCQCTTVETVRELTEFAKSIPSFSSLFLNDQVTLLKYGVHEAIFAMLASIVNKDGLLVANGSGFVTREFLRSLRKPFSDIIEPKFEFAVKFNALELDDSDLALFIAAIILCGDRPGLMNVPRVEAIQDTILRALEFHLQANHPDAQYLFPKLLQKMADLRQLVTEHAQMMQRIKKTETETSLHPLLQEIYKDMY
How it was run: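 HepG2 cells transiently transfected with multiplexed GAL4-UAS reporter units and exogenous chimeric NR-Gal4 proteins; 24 h compound exposure. Reporter mRNA measured by RT-PCR, 6-FAM labelling, HpaI digestion and capillary electrophoresis; gain of signal versus DMSO.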

[13] = target: human Retinoic Acid Receptor beta (RARb), RARB (gene 5915) (UniProt P10826); assay: ATG_RARb_TRANS: Attagene TRANS-FACTORIAL HepG2 Assay for human Retinoic Acid Receptor beta (AID 2283004)
human Retinoic Acid Receptor beta (RARb), RARB (gene 5915), sequence (P10826 whole entry, looked up, the tested form may be a part): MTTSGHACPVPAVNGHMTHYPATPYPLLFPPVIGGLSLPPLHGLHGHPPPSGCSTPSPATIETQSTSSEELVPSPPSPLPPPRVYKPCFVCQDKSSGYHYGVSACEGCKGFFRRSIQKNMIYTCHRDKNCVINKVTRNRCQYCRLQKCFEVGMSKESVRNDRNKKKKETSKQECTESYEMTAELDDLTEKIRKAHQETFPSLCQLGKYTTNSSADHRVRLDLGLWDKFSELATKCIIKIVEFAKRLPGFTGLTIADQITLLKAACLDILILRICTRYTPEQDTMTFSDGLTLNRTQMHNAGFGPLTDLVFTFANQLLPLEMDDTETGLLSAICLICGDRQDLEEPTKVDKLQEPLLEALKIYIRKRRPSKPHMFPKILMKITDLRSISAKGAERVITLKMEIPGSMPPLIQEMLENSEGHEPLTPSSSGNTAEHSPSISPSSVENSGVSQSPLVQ
How it was run: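 Induction of reporter mRNA from a chimeric RARb-Gal4 construct was measured by RT-PCR, FAM labelling, HpaI digestion and capillary electrophoresis. Measurements followed 24 h compound treatment of transiently transfected human HepG2 liver cells, with DMSO as baseline.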

[14] = BSK_3C_TissueFactor: BioMAP Diversity Plus: 3C Assay for Tissue Factor Biomarker Activity (AID 2282997; active = hit-call score of the fitted dose curve at least 0.9, where 1 is the maximum; inactive = score below 0.9); conditions: BioMAP 3C HUVEC, tissue factor biomarker readout; actives raise or lower the signal
How it was run: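 Tissue factor on primary human umbilical vein endothelium was read by ELISA 24 h after dosing, gain or loss relative to DMSO. Cytotoxicity ran alongside via SRB (0.1%, TCA-fixed, 560 nm).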

[15] = BSK_3C_uPAR: BioMAP Diversity Plus: 3C Assay for Urokinase-type plasminogen activator receptor (uPAR) Biomarker Activity (AID 2282998; active = hit-call score of the fitted dose curve at least 0.9, where 1 is the maximum; inactive = score below 0.9); conditions: BioMAP 3C HUVEC, uPAR biomarker ELISA; actives raise or lower the signal
How it was run: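 ELISA readout of uPAR on human vascular endothelium (umbilical vein primary cells), taken 24 h after chemical dosing. Increases and decreases are both fitted relative to DMSO vehicle.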

[16] = BSK_3C_VCAM1: BioMAP Diversity Plus: 3C Assay for Vascular cell adhesion molecule 1 (VCAM1) Biomarker Activity (AID 2282999; active = hit-call score of the fitted dose curve at least 0.9, where 1 is the maximum; inactive = score below 0.9); conditions: BioMAP 3C HUVEC, VCAM1 ELISA, cytokine-stimulated; actives raise or lower the signal
How it was run: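 Vascular primary endothelium (human umbilical vein) was exposed to chemicals and assayed 24 h later. VCAM-1 levels came from ELISA, with DMSO serving as baseline for bidirectional fitting.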

[17] = BSK_4H_Eotaxin3: BioMAP Diversity Plus: 4H Assay for Eotaxin 3 Biomarker Activity (AID 2283000; active = hit-call score of the fitted dose curve at least 0.9, where 1 is the maximum; inactive = score below 0.9); conditions: primary human endothelial cells (HUVEC); actives raise or lower the signal
How it was run: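 Human umbilical vein endothelial cells (BSK_4H system) dosed with test chemical; Eotaxin-3 (CCL26) measured by ELISA 24 h after dosing. Bidirectional curve fitting relative to DMSO negative control as baseline.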

[18] = read-out: Intercellular Adhesion Molecule 1 (ICAM1), ICAM1 (gene 3383); assay: BSK_3C_ICAM1: BioMAP Diversity Plus: 3C Assay for Intercellular Adhesion Molecule 1 (ICAM1) Biomarker Activity (AID 2283003; active = hit-call score of the fitted dose curve at least 0.9, where 1 is the maximum; inactive = score below 0.9); conditions: primary human endothelial cells (HUVEC); actives raise or lower the signal
How it was run: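 Chemicals are dosed onto primary human umbilical vein endothelium (3C system). After 24 h, ICAM-1 is measured by ELISA, and responses are fitted bidirectionally relative to DMSO.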

[19] = BSK_3C_Proliferation: Cell Proliferation Assessment in the BioMAP Diversity Plus: 3C Assay (AID 2283006; active = hit-call score of the fitted dose curve at least 0.9, where 1 is the maximum; inactive = score below 0.9;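 as to AC50: potency may reflect either rise or fall in cell number versus DMSO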); conditions: primary human endothelial cells (HUVEC)
How it was run: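 Cells (human umbilical vein endothelial, sub-confluent) receive test chemical; after 48 h they are fixed in 10% trichloroacetic acid, stained with 0.1% SRB and read at 560 nm. Activity is referenced to DMSO, fitting increases and decreases.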

Measured: AC50

CC(C)CC(C)CC(O)CC(C)C (stereo not given)
inactive: [1] | [3] | [4] | [5] | [6] | [7] | [8] | [9] | [10] | [11]
active: [2] 100 µM

CC1CCC(C(C)C)C(O)C1 (stereo not given)
inactive: [1] | [2] | [3] | [12] | [13] | [6] | [7] | [8] | [9] | [11]

O=C(O)COCC(=O)O
inactive: [1] | [2] | [3] | [6] | [8] | [10]

COc1ccccc1[N+](=O)[O-]
inactive: [2] | [3] | [4] | [8] | [11]

CN(C)c1cccc(O)c1
inactive: [1] | [2] | [3] | [5] | [12] | [7]
active: [8] 5.57 µM

O=C1OC2(c3ccccc31)c1ccc(O)c(Br)c1Oc1c2ccc(O)c1Br
active: [14] 31.9 µM | [15] 20 µM | [16] 20 µM | [17] 28.9 µM | [19] 9.61 µM | [8] 57 µM
not listed: [3] | [10] | [13]
inactive: all other assays above

COS(=O)(=O)O
inactive: [1] | [2] | [3] | [4] | [5] | [8]

CCOC(=O)CC(C)O (stereo not given)
inactive: [1] | [2] | [3] | [4] | [5] | [7] | [8] | [9] | [11]

C=C(C)C(=O)OCCOCCOCCOC(=O)C(=C)C
not listed: [6] | [9] | [10] | [11] | [12] | [13]
inactive: all other assays above

CN1C(=O)c2ccccc2C1=O
inactive: [1] | [2] | [3] | [4] | [5] | [12] | [9] | [11]

CC(=O)O[C@@H]1C[C@@H]2CC[C@@]1(C)C2(C)C
inactive: [1] | [2] | [3] | [5] | [6] | [8] | [9] | [11]

CC1(C)O[C@@H]2[C@@H](CO[C@@]3(COS(N)(=O)=O)OC(C)(C)O[C@@H]23)O1
inactive: [1] | [2] | [4] | [7] | [8]

Cc1ccc(S(N)(=O)=O)cc1
inactive: [1] | [2] | [3] | [4] | [5] | [13] | [6] | [8] | [9]

O=C(Nc1ccc2c(c1)Cc1ccccc1-2)C(F)(F)F
inactive: [1] | [4] | [5] | [6] | [7]
active: [2] 24.8 µM | [3] 24.5 µM | [8] 27.7 µM

CCOC(=O)[C@@H](C)Oc1ccc(Oc2nc3ccc(Cl)cc3o2)cc1
active: [2] 39.9 µM | [7] 39.2 µM
inactive: [1] | [4] | [5] | [12] | [8]

CN(C)c1ccncc1
inactive: [1] | [2] | [3] | [5] | [12] | [6] | [8]
